Sampled rows, rich in hits. Any-hit rate of the full collection: about 2.4%.
CHO-K1 Ca antag: M1 antagonist counterscreen hit in parental CHO-K1 cells; ATP-induced calcium, Fluo-8 fluorescence; inhibition, % at 3 µM; 0.6% of 360,000 active; AID 602250;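 active = inhibition above a per-plate cutoff, the plate's mean sample inhibition plus 3 SD, cut at about 24% in these data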;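 also: 0% = DMSO plus EC80 ATP and 100% = DMSO alone without ATP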
M1 PAM: human M1 muscarinic receptor positive allosteric modulators, primary screen, CHO-K1 cells, Fluo-8 calcium fluorescence, 1536-well. Muscarinic acetylcholine receptor M1 (Homo sapiens), P11229. CHO-K1 hM1, ACh EC20; 0% = ACh EC20, 100% = maximal ACh. activation, % at 3 µM. 0.088% of 360,000 active. AID 588819, 2011; in the data active = activation above about 19%, passing the limit was not always enough
Target sequence (P11229 whole entry, looked up): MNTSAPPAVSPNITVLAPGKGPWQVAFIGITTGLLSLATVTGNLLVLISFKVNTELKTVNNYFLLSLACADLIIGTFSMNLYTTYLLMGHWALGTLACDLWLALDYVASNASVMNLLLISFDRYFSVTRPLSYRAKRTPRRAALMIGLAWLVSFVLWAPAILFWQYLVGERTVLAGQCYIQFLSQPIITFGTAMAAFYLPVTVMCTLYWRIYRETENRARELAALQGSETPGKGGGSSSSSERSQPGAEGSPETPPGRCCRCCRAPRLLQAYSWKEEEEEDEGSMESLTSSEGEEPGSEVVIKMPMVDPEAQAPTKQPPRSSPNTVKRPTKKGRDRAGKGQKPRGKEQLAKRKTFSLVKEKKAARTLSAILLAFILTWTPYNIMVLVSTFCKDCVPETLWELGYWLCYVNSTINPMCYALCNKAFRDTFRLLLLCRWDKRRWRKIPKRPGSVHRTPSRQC
M1 PAM parental: nonselective calcium activators in parental CHO-K1 cells, primary screen, counter-screen for M1 PAM project, cell-based, Fluo-8 calcium fluorescence, full deck, 1536-well. ATP EC20; 0% at ATP EC20, 100% at ATP max. activation, % at 3 µM. 0.02% of 360,000 active;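 active = activation above the run cutoff, the mean activation of all test compounds plus 3 SD, cut at about 40% in these data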;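 also: peak over basal fluorescence ratio in a 140 s read after ATP addition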
M1 ag: human M1 muscarinic receptor agonists, primary screen, Fluo-8 calcium fluorescence, CHO-K1 cells, HTS | Muscarinic acetylcholine receptor M1 (Homo sapiens), P11229 | CHO-K1 hM1, agonist mode; 0% DMSO, 100% acetylcholine EC100 | activation, % at 3 µM | 0.33% of 360,000 active;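 active = activation above the run's mean compound activation plus 3 SD, cut at about 16% in these data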;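 also: peak over basal fluorescence ratio within a 140 s kinetic read after compound addition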
CHRM1 antagonist: human M1 muscarinic receptor antagonists, primary screen, CHO-K1 cells, Fluo-8 calcium fluorescence, 1536-well. 1.3% of 360,000 active. AID 588852, 2011. inhibition, % at 3 µM. Muscarinic acetylcholine receptor M1 (Homo sapiens), P11229. CHO-K1 hM1, ACh EC80 antagonist;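 active = percent inhibition above its own plate's cutoff, namely the mean of that plate's compound wells plus 3 SD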;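 also: peak over basal fluorescence ratio during 140 s after agonist addition; 0% = ACh EC80 plus DMSO and 100% = DMSO alone without agonist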
M1 ag parental: counter-screen for M1 agonists: effect in parental CHO-K1 cells; Fluo-8 calcium fluorescence; scaled to maximal ATP response, vehicle zero; activation, % at 3 µM; 0.48% of 360,000 active; AID 602248, 2012; in the data active = activation above about 15%;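 also: untransfected CHO-K1 host cells lacking M1 receptor as counterscreen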
The depositor's hits bear a star; ! = not confirmed by another sample.

SMILES	CHO-K1 Ca antag	M1 PAM	M1 PAM parental	M1 ag	CHRM1 antagonist	M1 ag parental
CNC(=O)C(=O)NCCc1ccc(Cl)cc1	-6	21*	13	-4	-4	1
CC1C(=O)N2CCCc3cc(NC(=O)C(=O)NCCN4CCOCC4)cc1c32 (stereo unspecified)	20	-14	-30	-1	37*	0
CCCOc1ccc(C(=O)NNC(=S)NC(=O)c2ccccc2[N+](=O)[O-])cc1	3	5	7	13	8	15*
O=[N+]([O-])c1ccc(NC2CCN(Cc3ccccc3)CC2)c([N+](=O)[O-])c1	-10	-31	15	-13	10	2
Cc1sc2ncnc(NCCCN3CCCC3=O)c2c1C	-8	7	16	-3	-1	18*
Cc1nn(C)c(C(=O)Nc2cccc(Nc3ccccc3)c2)c1[N+](=O)[O-]	19	-6	-12	-1	26*	1
COCc1ccc(C(=O)N(C)CC2CCCN(CCc3ccc(Cl)cc3)C2)o1 (stereo unspecified)	-16	-15	27	-7	23	2
Cc1cc(CSc2ccccc2)ccc1NC(=O)c1ccc(C)c([N+](=O)[O-])c1	-7	12	12	-7	-12	0
CC1CCCCN1CC(=O)Nc1ccc(N2CCCCCC2)cc1 (stereo unspecified)	-15	-27	20	-15	7	0
O=C(COC(=O)c1c2c(nc3ccccc13)/C(=C\c1cccs1)CCC2)Nc1ccccc1	5	-13	18	-3	32*	2
COc1ccc(C2=NS(=O)(=O)N(C)C(C(=O)Nc3ccc(C)cc3)=C2)cc1	3	-19	11	3	18	10
COc1ccc(C(=O)C2CCCN(C(=O)Cn3cncn3)C2)cc1OC (stereo unspecified)	-7	2	-13	-2	-4	1
O=C(CN1CCOCC1)Nc1ccccc1Sc1ccc(Cl)cc1	8	-14	-10	-7	22*	4
C=CCNC(=O)c1ccccc1NC(=O)C1CCN(S(=O)(=O)c2ccc(SC)cc2)CC1	1	9	-6	-5	-3	1
S=C(Nc1ccc(Cl)c(Cl)c1)NC1CCN(Cc2ccccc2)CC1	24*	11	14	17*	6	12
O=[N+]([O-])c1ccc(NC(=S)NCc2ccncc2)cc1	10	-10	0	2	3	8
O=c1c2ccccc2c(-c2ccccc2)nn1Cc1c(Cl)cccc1Cl	-12	2	19	-1	-5	0
O=C(c1cc(C2CC2)nn1-c1ccccc1)N1CCN(S(=O)(=O)c2cccc(F)c2)CC1	5	-29	-7	-8	30*	0
O=C(O)CC(CC(=O)Nc1ccc2ccccc2n1)c1ccccc1 (stereo unspecified)	-10	0	2	-1	-6	0
O=c1c(O)c(-c2ccc(O)cc2)oc2cc(O)cc(O)c12	-8	15	8	19*	-7	2
OCCC1CN(CC#Cc2ccccc2)CCN1C1CCCC1 (stereo unspecified)	-17	-1	4	-6	4	0
CCOc1ccc(NC(=O)CN(C)C(=O)CSCc2c(C)noc2C)cc1OCC	1	3	-12	-2	-4	1
COc1ccc(NC(=O)c2cc(-c3cc(F)ccc3OC)n[nH]2)cc1OC	14	0	-8	-1	-6	4
COC(=O)C1=C(C)NC(C)=C(C(=O)OC)C1c1ccco1	-3	9	6	-3	0	19*
COc1ccc(C(=O)/C=C\c2ccc(NC(=O)c3cccs3)cc2)cc1	27*	0	-8	-5	6	0
SMILES	CHO-K1 Ca antag	M1 PAM	M1 PAM parental	M1 ag	CHRM1 antagonist	M1 ag parental
Cc1ccc(-n2nnnc2SC(C)C(=O)Nc2ccc(Cl)cn2)cc1 (stereo unspecified)	-11	-4	-9	-4	4	0
N#Cc1cccc(C(=O)Nc2cccc(S(=O)(=O)N3CCCC3)c2)c1	18	-21	-10	-6	38*	1
CCOc1cc(CNCc2ccccc2)ccc1OCc1ccc(Cl)cc1	29*	2	-12	0	5	20*
CN1CCN(C(=O)/C(=C\c2ccccc2)c2ccccc2)CC1	5	-26	6	-6	99*	0
Clc1cccc(-c2ccc3nccn3c2)c1Cl	10	1	-9	-7	-13	1
O=C(Cc1coc2ccc3ccccc3c12)Nc1nccs1	26*	6	-7	4	1	0
CC(C)OC(=O)NCCOC(=O)Nc1cccc(Cl)c1	29*	-9	2	4	26	10
CCCC1(C(=O)OCC)NC(c2ccc(OC)cc2OC)C2C(=O)N(c3ccc4c(c3)OCCO4)C(=O)C21 (stereo unspecified)	46*	1	-4	-1	1	1
Nc1nc(Nc2ccc(Cl)cc2)nc(NCc2ccco2)c1[N+](=O)[O-]	-3	-2	9	-6	4	7
CC(C)CC1Nc2ncnc(N3CCN(c4ccccn4)CC3)c2N(Cc2ccccc2)C1=O (stereo unspecified)	-13	-30	-7	-12	38*!	0
O=C(Nc1nnc(SCc2c(Cl)cccc2Cl)s1)C1CC(=O)N(c2ccc3c(c2)OCCO3)C1 (stereo unspecified)	-18	2	17	-5	33*	1
Cc1onc(-c2c(Cl)cccc2Cl)c1C(=O)NCCCN1CCOCC1	-10	3	17	-6	-4	0
N=c1c2c(-c3ccccc3)c(-c3ccccc3)n(Cc3ccco3)c2ncn1Cc1ccccc1	-5	1	14	-3	0	2
NC(=O)CC(NC(=O)Cc1cccc2ccccc12)c1ccc(NC2CCN(Cc3ccccc3)CC2)c([N+](=O)[O-])c1 (stereo unspecified)	4	-14	3	-14	11	0
CC1CCCCN1C/C=C/c1ccccc1[N+](=O)[O-] (stereo unspecified)	-7	-23	15	-7	86*	1
CN(C)c1ccc(/C=C/C(=O)c2cccc(Br)c2)cc1	40*	-33	5	164*	81*	53*
Cc1onc(-c2ccccc2Cl)c1C(=O)NCC1CCCO1 (stereo unspecified)	-25	-2	13	-6	-2	1
Cc1cccc(-n2cc(-c3ccccc3)c3c(N4CCOCC4)ncnc32)c1	1	-16	-8	-5	38*	5
Cc1cccc(C)c1NC(=O)CN(Cc1ccccc1)Cc1ccccc1	-9	2	15	18*	-24	6
